# From PubChem BioAssay
# Where “and” joins values, the source holds several entries; their conditions need not be identical. Identical values can stand only once. Records with an inconclusive call do not appear. Calls of active or inactive are those of the source.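 How the source made its calls, unless noted: active means normalized viability below 100% at a tested concentration; inactive means the rest.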
# Assays:
# [1] = viability loss in pontine glioma line – cell-based, SU-DIPG-XXV, MIPE5.0, CellTiter-Glo, qHTS, dose response (AID 1347065; cut-off not given, nearly all actives have AC50 up to about 26 µM;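 further: cells exposed to compound for 48 hours before ATP readout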); details: CellTiter-Glo ATP luminescence
# [2] = SU-DIPG-VI glioma cell viability, MIPE4.0 library, CellTiter-Glo luminescence, qHTS (AID 1347066; cut-off not given, nearly all actives have AC50 up to about 30 µM;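 further: cells exposed to compound for 48 hours before readout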); details: CellTiter-Glo ATP luminescence
# [3] = JHH-DIPG-1 glioma cell viability, MIPE5.0 library, CellTiter-Glo luminescence, qHTS (AID 1347067; cut-off not given, nearly all actives have AC50 up to about 26 µM;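 further: cells exposed to compound for 48 hours before readout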); details: JHH-DIPG-1 glioma viability, CellTiter-Glo ATP luminescence
# [4] = SU-DIPG-XXV glioma cell viability, MIPE5.0 library, qHTS (AID 1347068; cut-off not given, nearly all actives have IC50 up to about 30 µM)
# [5] = survival rescue of mitochondrial mutant cells in low glucose, primary screen, MELAS cybrids, Rieske KO mouse fibroblasts, CellTiter-Glo (AID 1508586;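 active means mean z-score across replicates of 1.96 or higher in either the MELAS or the Rieske mutant cell line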;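 further: z relative to plate mean and SD of compound and empty wells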)
# [6] = target: NAD(+) hydrolase SARM1 (Homo sapiens) (UniProt Q6SZW1); assay: SARM1 TIR NADase inhibitors, cell lysate, NAD-Glo luminescence (AID 1508614;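 active means compound whose remaining NAD level is above about 45 nM, limit read from the data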); details: SAM-TIR HEK293T lysate NADase, at 1 µM, stronger effect = higher value
# [7] = target: Mitogen-activated protein kinase 7 (Homo sapiens) (UniProt Q13164); assay: ERK5 transactivation activators in reporter cells, primary screen, cell-based, HTS (AID 1508626;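 active means luciferase signal above three times the same-plate solvent-only control wells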;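 further: luciferase driven by Gal4-ERK5 fusion binding five Gal4 sites before minimal TATA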); details: HeLa Gal4-ERK5 transactivation, 18 h, at 5 µM, stronger effect = higher value
# [8] = viability rescue of complex I mutant cybrids, primary screen, cell-based, galactose medium, ATP luminescence (AID 1645843;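 active means z-score of at least 1.8 in each of two replicates, scored against plate mean and spread of sample wells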;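 further: positive z means more ATP and so rescue of galactose-driven cybrid death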); details: complex I mutant cybrid cells, 72 h, stronger effect = higher value
# [9] = modifiers of HSF1 nuclear foci, imaging, Selleck Cancer Library (AID 1347162; in the data active means plate-normalised HSF1 focus index below about 0.46); details: human cells, at 10 µM; SSMD: measured here: HSF1 foci SSMD mean; cell count: measured here: cell number; plate-normalised HSF1 focus index: stronger effect = lower value
# [10] = ovarian cancer cell viability with rucaparib, profiling panel, oncology-focused library, rucaparib conditional (AID 1508598); details: patient-derived ovarian cancer cells, CellTiter-Glo viability, 144 h, stronger effect = lower value
# [11] = LFS_MB_P medulloblastoma growth inhibition, cell-based, chromothripsis tumors, cisplatin or BGB combos (AID 1671449; in the data active means inhibition above about 80%;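 further: cells exposed for 96 hours; 0% = vehicle DMSO and 100% = killing by high DMSO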); details: LFS_MB_P medulloblastoma cells
# [12] = HDN33 neuroblastoma growth inhibition, cell-based, chromothripsis tumors, cisplatin or BGB combos (AID 1671450; in the data active means inhibition above about 80%;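 further: cells exposed to compound for four days; 0% = vehicle DMSO and 100% = cell killing by high DMSO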); details: HDN33 neuroblastoma cells, stronger effect = higher value
# [13] = ICB984 medulloblastoma cell growth inhibition, synergistic combos for chromothripsis tumors, cisplatin or BGB combos (AID 1671451; call rule not given here;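 further: cells exposed for 96 hours before readout; 0% = vehicle DMSO and 100% = killing by high DMSO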); details: ICB984 medulloblastoma cells, drug combinations, stronger effect = higher value
# [14] = LFS_MB_1R medulloblastoma cell growth inhibition, synergistic combos for chromothripsis tumors, cisplatin or BGB combos (AID 1671452; in the data active means inhibition above about 80%;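 further: cells exposed for 96 hours before readout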); details: LFS_MB_1R medulloblastoma cells, stronger effect = higher value
# [15] = HTB85 osteosarcoma cell growth inhibition, synergistic combos for chromothripsis tumors, BGB or cisplatin IC20 combos (AID 1671453; in the data active means inhibition above about 80%;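 further: cells exposed for 96 hours before readout; 0% = vehicle DMSO and 100% = high DMSO killing control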); details: HTB85 osteosarcoma cells, drug combinations, stronger effect = higher value
# [16] = CRL2098 osteosarcoma cell growth inhibition, synergistic combos for chromothripsis tumors, BGB or cisplatin IC20 combos (AID 1671454; in the data active means inhibition above about 80%;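 further: cells exposed for 96 h before readout; 0% = vehicle DMSO and 100% = killing by high DMSO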); details: CRL2098 osteosarcoma cells, drug combinations, stronger effect = higher value
# [17] = HD-MB03 medulloblastoma cell growth inhibition, synergistic combos for chromothripsis tumors, BGB or cisplatin IC20 combos (AID 1671455; in the data active means inhibition above about 83%;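 further: 0% = vehicle DMSO and 100% = high DMSO as cytotoxic control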); details: HD-MB03 medulloblastoma cells, stronger effect = higher value
# [18] = MELAS cybrid survival, CellTiter-Glo 48 h, stronger effect = higher value
# [19] = Rieske KO mouse fibroblast survival, CellTiter-Glo 72 h
# [20] = measured here: combination with BGB IC40, at 0.05 µM
# NAD(+) hydrolase SARM1 (Homo sapiens), sequence (Q6SZW1 whole entry, looked up, the tested form may be a part): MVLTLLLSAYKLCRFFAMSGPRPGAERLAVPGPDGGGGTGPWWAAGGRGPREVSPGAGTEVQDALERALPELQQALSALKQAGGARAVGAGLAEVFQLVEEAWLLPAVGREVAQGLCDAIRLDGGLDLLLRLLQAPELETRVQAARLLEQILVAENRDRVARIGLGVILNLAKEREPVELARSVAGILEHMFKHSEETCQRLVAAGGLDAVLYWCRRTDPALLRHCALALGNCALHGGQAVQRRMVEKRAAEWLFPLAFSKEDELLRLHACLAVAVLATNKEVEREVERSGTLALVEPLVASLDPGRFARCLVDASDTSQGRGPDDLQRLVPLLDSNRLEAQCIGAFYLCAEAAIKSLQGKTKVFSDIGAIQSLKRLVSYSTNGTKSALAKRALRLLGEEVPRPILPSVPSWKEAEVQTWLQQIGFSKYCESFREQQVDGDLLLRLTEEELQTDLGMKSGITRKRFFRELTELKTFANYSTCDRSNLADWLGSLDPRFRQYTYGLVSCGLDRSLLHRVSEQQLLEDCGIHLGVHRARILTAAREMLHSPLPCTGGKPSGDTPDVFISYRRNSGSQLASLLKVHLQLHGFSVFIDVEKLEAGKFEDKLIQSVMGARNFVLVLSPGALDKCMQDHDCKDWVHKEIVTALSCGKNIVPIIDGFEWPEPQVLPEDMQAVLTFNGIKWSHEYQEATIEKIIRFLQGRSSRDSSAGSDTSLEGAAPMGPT
# Mitogen-activated protein kinase 7 (Homo sapiens), sequence (Q13164 whole entry, looked up, the tested form may be a part): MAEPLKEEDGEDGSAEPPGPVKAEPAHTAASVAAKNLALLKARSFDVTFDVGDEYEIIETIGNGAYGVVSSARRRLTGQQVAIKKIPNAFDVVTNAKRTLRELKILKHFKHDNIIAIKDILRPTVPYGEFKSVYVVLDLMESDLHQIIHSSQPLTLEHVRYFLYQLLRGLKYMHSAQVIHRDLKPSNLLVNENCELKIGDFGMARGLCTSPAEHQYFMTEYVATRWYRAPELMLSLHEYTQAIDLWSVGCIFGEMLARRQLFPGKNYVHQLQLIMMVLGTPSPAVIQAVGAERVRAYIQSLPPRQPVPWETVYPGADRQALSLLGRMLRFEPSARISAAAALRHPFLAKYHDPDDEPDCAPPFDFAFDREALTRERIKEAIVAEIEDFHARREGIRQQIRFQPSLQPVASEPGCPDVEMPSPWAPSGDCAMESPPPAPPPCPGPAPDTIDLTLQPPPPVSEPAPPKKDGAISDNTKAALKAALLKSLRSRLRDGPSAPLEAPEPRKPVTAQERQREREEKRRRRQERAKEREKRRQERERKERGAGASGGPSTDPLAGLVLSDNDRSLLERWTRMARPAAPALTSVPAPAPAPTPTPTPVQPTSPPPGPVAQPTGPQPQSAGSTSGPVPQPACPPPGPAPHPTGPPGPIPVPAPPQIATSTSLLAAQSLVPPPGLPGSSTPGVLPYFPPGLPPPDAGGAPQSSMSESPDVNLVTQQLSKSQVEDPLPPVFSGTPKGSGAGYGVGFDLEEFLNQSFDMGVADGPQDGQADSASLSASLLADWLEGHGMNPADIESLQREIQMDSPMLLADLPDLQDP
structure (smiles),measurement,setting,value
CN1C(C(=O)Nc2ccccn2)=C(O)c2sccc2S1(=O)=O,outcome,[1],inactive
same,outcome,[2],inactive
same,outcome,[3],inactive
same,outcome,[4],inactive
same,z-score,[5]; [18],-0.378 (inactive) and 0.116 (inactive) and -0.742 (inactive)
same,z-score,[5]; [19],0.123 and -0.0171 and -1.25
same,remaining NAD,[6],10 nM (inactive)
same,luciferase signal,[7],180 AU (inactive)
same,z-score,[8],-0.07 (inactive)
Cn1nnc2c(C(N)=O)ncn2c1=O,outcome,[1],inactive
same,outcome,[2],inactive
same,outcome,[3],inactive
same,outcome,[4],inactive
same,SSMD,[9],1.56
same,cell count,[9],7070
same,plate-normalised HSF1 focus index,[9],1.09 (inactive)
same,z-score,[5]; [18],-0.452 (inactive) and 0.68 (inactive) and -0.709 (inactive)
same,z-score,[5]; [19],0.371 and -0.0371 and -0.913
same,viability,"[10]; at 0.000305 µM, OCI-C5x cells, with rucaparib 10 µM, 100% = cells with rucaparib alone",103% (inactive)
same,viability,"[10]; at 0.000305 µM, OCI-C5x cells, without rucaparib",108% (inactive)
same,viability,"[10]; at 0.000305 µM, OCI-P5x cells, with rucaparib 20 µM, 100% = cells with rucaparib alone",91% (active)
same,viability,"[10]; at 0.000305 µM, OCI-P5x cells, without rucaparib",88.3% (active)
same,viability,"[10]; at 0.00122 µM, OCI-C5x cells, with rucaparib 10 µM, 100% = cells with rucaparib alone",103% (inactive)
same,viability,"[10]; at 0.00122 µM, OCI-C5x cells, without rucaparib",109% (inactive)
same,viability,"[10]; at 0.00122 µM, OCI-P5x cells, with rucaparib 20 µM, 100% = cells with rucaparib alone",108% (inactive)
same,viability,"[10]; at 0.00122 µM, OCI-P5x cells, without rucaparib",98.5% (active)
same,viability,"[10]; at 0.00488 µM, OCI-C5x cells, with rucaparib 10 µM, 100% = cells with rucaparib alone",113% (inactive)
same,viability,"[10]; at 0.00488 µM, OCI-C5x cells, without rucaparib",110% (inactive)
same,viability,"[10]; at 0.00488 µM, OCI-P5x cells, with rucaparib 20 µM, 100% = cells with rucaparib alone",110% (inactive)
same,viability,"[10]; at 0.00488 µM, OCI-P5x cells, without rucaparib",101% (inactive)
same,viability,"[10]; at 0.0195 µM, OCI-C5x cells, with rucaparib 10 µM, 100% = cells with rucaparib alone",118% (inactive)
same,viability,"[10]; at 0.0195 µM, OCI-C5x cells, without rucaparib",108% (inactive)
same,viability,"[10]; at 0.0195 µM, OCI-P5x cells, with rucaparib 20 µM, 100% = cells with rucaparib alone",106% (inactive)
same,viability,"[10]; at 0.0195 µM, OCI-P5x cells, without rucaparib",106% (inactive)
same,viability,"[10]; at 0.0781 µM, OCI-C5x cells, with rucaparib 10 µM, 100% = cells with rucaparib alone",102% (inactive)
same,viability,"[10]; at 0.0781 µM, OCI-C5x cells, without rucaparib",101% (inactive)
same,viability,"[10]; at 0.0781 µM, OCI-P5x cells, with rucaparib 20 µM, 100% = cells with rucaparib alone",112% (inactive)
same,viability,"[10]; at 0.0781 µM, OCI-P5x cells, without rucaparib",104% (inactive)
same,viability,"[10]; at 0.313 µM, OCI-C5x cells, with rucaparib 10 µM, 100% = cells with rucaparib alone",101% (inactive)
same,viability,"[10]; at 0.313 µM, OCI-C5x cells, without rucaparib",104% (inactive)
same,viability,"[10]; at 0.313 µM, OCI-P5x cells, with rucaparib 20 µM, 100% = cells with rucaparib alone",111% (inactive)
same,viability,"[10]; at 0.313 µM, OCI-P5x cells, without rucaparib",109% (inactive)
same,viability,"[10]; at 1.25 µM, OCI-C5x cells, with rucaparib 10 µM, 100% = cells with rucaparib alone",108% (inactive)
same,viability,"[10]; at 1.25 µM, OCI-C5x cells, without rucaparib",90.4% (active)
same,viability,"[10]; at 1.25 µM, OCI-P5x cells, with rucaparib 20 µM, 100% = cells with rucaparib alone",106% (inactive)
same,viability,"[10]; at 1.25 µM, OCI-P5x cells, without rucaparib",110% (inactive)
same,viability,"[10]; at 5 µM, OCI-C5x cells, with rucaparib 10 µM, 100% = cells with rucaparib alone",96.4% (active)
same,viability,"[10]; at 5 µM, OCI-C5x cells, without rucaparib",92.7% (active)
same,viability,"[10]; at 5 µM, OCI-P5x cells, with rucaparib 20 µM, 100% = cells with rucaparib alone",95.5% (active)
same,viability,"[10]; at 5 µM, OCI-P5x cells, without rucaparib",114% (inactive)
same,remaining NAD,[6],10 nM (inactive)
same,z-score,[8],-0.305 (inactive) and -0.09 (inactive) and 0.155 (inactive)
same,inhibition,"[11]; at 0.5 µM, stronger effect = higher value",-17.4% (inactive) and 18.8% (inactive)
same,inhibition,"[11]; measured here: combination with BGB IC20, at 0.005 µM",-10.2% and -21.6%
same,inhibition,"[11]; measured here: combination with BGB IC40, at 0.005 µM",14.1% and -10.5%
same,inhibition,[11]; [20],2.17% and -11.4%
same,inhibition,"[11]; measured here: combination with cisplatin, at 0.5 µM, stronger effect = higher value",-29.5% and 9.38%
same,inhibition,"[11]; measured here: combination with cisplatin, at 5 µM, stronger effect = higher value",-24.1% and -22.5%
same,inhibition,"[12]; BGB combo, at 5 µM",22.2% and -9.06%
same,inhibition,[12]; at 0.5 µM,13.3% (inactive) and -1.85% (inactive)
same,inhibition,"[12]; cisplatin combo, at 5 µM",6.08% and -19.1%
same,inhibition,"[12]; measured here: with BGB IC20 combination, at 0.5 µM",17.6% and 6.04%
same,inhibition,"[12]; measured here: with cisplatin IC20 combination, at 0.5 µM",10.1% and -5.64%
same,inhibition,"[12]; single agent, at 5 µM",14.8% and -8.19%
same,inhibition,"[13]; BGB IC20 combo, at 0.005 µM",-9.22% and 1.55%
same,inhibition,"[13]; BGB IC40 combo, at 0.005 µM",-2.52% and -17.2%
same,inhibition,"[13]; BGB IC40 combo, at 0.05 µM",-13.6% and -3.32%
same,inhibition,[13]; at 0.5 µM,-14.5% (inactive) and -3.73% (inactive)
same,inhibition,"[13]; cisplatin combo, at 0.05 µM",-17.6% and -3.32%
same,inhibition,"[13]; cisplatin combo, at 0.5 µM",-0.899% and 2.38%
same,inhibition,"[13]; cisplatin combo, at 5 µM",-10.6% and -15.5%
same,inhibition,"[13]; measured here: 5 uM single agent, at 5 µM",10.8% and -28.4%
same,inhibition,[14]; at 0.5 µM,-13.9% (inactive) and 3.35% (inactive)
same,inhibition,[14]; [20],-9.42% and 8.49%
same,inhibition,"[14]; measured here: combination with cisplatin, at 0.5 µM",-8.99% and 3.26%
same,inhibition,"[14]; measured here: combination with cisplatin, at 5 µM",-56.8% and -3.5%
same,inhibition,[15]; at 0.5 µM,6.66% (inactive) and -23.3% (inactive)
same,inhibition,"[15]; measured here: with BGB IC20, at 0.5 µM",9.09% and -44.6%
same,inhibition,"[15]; measured here: with BGB IC20, at 5 µM",6.52% and -4.64%
same,inhibition,"[15]; measured here: with cisplatin IC20, at 0.5 µM",-3.99% and -22.6%
same,inhibition,"[15]; measured here: with cisplatin IC20, at 5 µM",-15.9% and 29.4%
same,inhibition,"[15]; single agent, at 5 µM",7.64% and -1.96%
same,inhibition,[16]; at 0.5 µM,-9.21% (inactive) and -17.1% (inactive)
same,inhibition,"[16]; measured here: combination with BGB at IC20, at 0.5 µM",-17.8% and -2.5%
same,inhibition,"[16]; measured here: combination with cisplatin at IC20, at 0.5 µM",7.75% and -28.9%
same,inhibition,[17]; at 0.5 µM,-0.81% (inactive) and -5.74% (inactive)
same,inhibition,"[17]; measured here: combo with BGB at IC20, at 0.5 µM",-12.4% and -6.59%
same,inhibition,"[17]; measured here: combo with cisplatin at IC20, at 0.5 µM",4.26% and -10.3%
